HP1b chromo inh = HP1-beta chromodomain-methylated histone interaction inhibition; 0.56% of 390,000 active; AlphaScreen HP1-beta / biotin-H3K9me3 peptide binding; P83916; Potency, µM (highest dose often 114 µM), without a hit: at the top dose activity change, negative = inhibition, actives largely listed as inhibitors; further: potency means the concentration at half of the fitted maximal effect; nearly all actives have a fitted effect of over 70% in size
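HP1-beta protein (50 nM final) preincubated 30 min at room temperature with biotinylated H3(1-18)K9me3 peptide (50 nM) in PBS pH 7.4, 0.01% Tween-20, then compound added for 30 min. AlphaScreen streptavidin donor/nickel chelate acceptor beads (10 ug/mL final), 30 min dark, luminescence read.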
JMJD2A Tudor inh = blocks the human JMJD2A Tudor domain; 4.4% of 390,000 active; AlphaScreen JMJD2A-Tudor / H3K4me3 peptide binding; O75164; Potency, µM (series often up to 114 µM), inactives show top-dose activity change, negative = inhibition, most hits filed as inhibitors; further: potency means the concentration at half of the fitted maximal effect; on the % scale 0 is the no-effect control and ±100 the full control effect; nearly all actives have a fitted effect of over 50% in size
G9a block = G9a (human) methyltransferase inhibition; 8.8% of 350,000 active; AID 504332; G9a H3K9 monomethylation, AlphaScreen, 2 h; Potency, µM (doses to about 102 µM), for inactives: at the top dose activity, negative = inhibition, usual class: inhibitors; Q96KQ7; further: potency means the concentration at half of the fitted maximal effect; on the % scale 0 is the no-effect control and ±100 the full control effect; nearly all actives have a fitted effect of over 75% in size
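AlphaScreen read-out: biotin-H3K9 peptide (500 nM) methylation by 20 nM enzyme with 20 uM SAM, 2 h at room temperature after 15 min compound preincubation; anti-monomethyl H3K9 antibody plus donor/acceptor beads, 10 min dark.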
PI5P4K alpha inh = blocks human PI5P4K alpha kinase activity. P48426. PI5P4Kalpha enzyme, ADP-Glo luminescence, 60 min; active compounds read low. max response, %. 1.2% of 330,000 active; active means max response of -50% or lower; inconclusive means between -30% and -50%; inactive means -30% or higher; further: value at the top dose of about 77 µM; on the % scale 0 is the no-effect control and ±100 the full control effect
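Quantitative HTS of the MLSMR library against PI5P4Kalpha with substrate. ATP added last at 5 microM final; room temperature, 60 minutes. Remaining ATP depleted, ADP converted and read as luminescence.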
BAZ2B inh = BAZ2B (human) inhibition. AlphaScreen BAZ2B-H3K14Ac peptide displacement. Potency, µM (titrated, usually from 114 µM), for inactives: top-dose activity change, negative = inhibition, usual class: inhibitors. 4.4% of 360,000 active. AID 504333; further: potency means the concentration at half of the fitted maximal effect; on the % scale 0 is the no-effect control and ±100 the full control effect; nearly all actives have a fitted effect of over 60% in size
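AlphaScreen displacement of biotin-H3(5-23)K14Ac peptide (50 nM final) from BAZ2B (50 nM final) in PBS pH 7.4, 0.01% Tween-20; complex preformed 30 min RT, then compounds (top 110 uM) 30 min RT, beads 20 min dark.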
PLK1 PBD inh = blocks phosphopeptide binding to human PLK1 polo-box domain; Potency, µM, without a hit: max response, negative = inhibition, usual class: inhibitors; P53350; 2.8% of 360,000 active; Plk1 PBD binding of FITC phosphopeptide, fluorescence polarization; further: potency means the concentration at half of the fitted maximal effect; series mostly up to about 57 µM; on the % scale 0 is the no-effect control and ±100 the full control effect; nearly all actives have a fitted effect of over 65% in size
* hit, by the source's call; ? = inconclusive; . = no result shown; [ ] = dose if it differs, or a comment. Only some compounds are listed: those with a hit (about 12% of all), similar ones and a draw of the others. Unless noted, the call rests on the fitted dose curve; in most records, active means well fitted curve in the direction sought with a large enough effect; inconclusive means small, poorly fitted or top-dose-only effect, or another doubt; inactive means no such curve, though single readings can be large; an effect the other way counts as inactive or inconclusive.

SMILES	HP1b chromo inh	JMJD2A Tudor inh	G9a block	PI5P4K alpha inh	BAZ2B inh	PLK1 PBD inh
CCc1ccc(NC(=O)c2sc3nc(C)c(Cl)c(C)c3c2NC(=O)c2ccccc2OC)cc1	22.6%	-5.2%	?	.	-8.3%	.
O=C(O)C(Cc1ccccc1)N1C(=O)/C(=C/c2cccs2)SC1=S (stereo not drawn)	-9.2%	?	22.4µM*	1.7	?	?
COc1ccc(NC(=O)CN(C)C(=O)c2cn(-c3ccccc3)nc2-c2ccc(F)cc2)cc1	9.1%	-12.8%	-17.3%[12.7 µM]	8.7	-3.2%	5.5%
C=CCN(CC=C)C(=S)Nc1ccc2nsnc2c1	33.7%	3.6%	17.8µM*	-2.4	-11.4%	-6.9%
CC(=O)Nc1ccc(NC(=O)C(C)OC(=O)c2ccc(OCc3c(C)noc3C)cc2)cc1 (stereo not drawn)	-21.6%	?	-44.3%[59 µM]	.	-33.5%	29.9µM*
CCOC(=O)c1c(OCC)[nH]c2c1cc(O)c1ccccc12	?	50.1µM*	?	.	50.1µM*	?
O=C(Cn1c2[n+](c3ccc(C(F)(F)F)cc31)CCCCC2)Nc1ccccc1	11.6%	-5.6%	?	-4.2	-0.5%	1.1%
Cc1ccc(S(=O)(=O)c2nnn(CC(=O)Nc3ccccc3C)c2N)cc1	17.0%	-21.2%	-30.3%[59 µM]	.	-7.1%	.
Cc1ccc(/C([O-])=C(/C(=S)NCc2ccccc2)[n+]2ccccc2)cc1[N+](=O)[O-]	-8.7%	-25.3%	20µM*	-2.0	?	-3.2%
COc1ccc([C@@H]2C[C@H]3[C@@H](CN2S(=O)(=O)c2ccccc2)C(=O)C[C@@H](c2ccc(OC)cc2)N3S(=O)(=O)c2ccccc2)cc1	.	.	.	-1.4	.	-2.0%
COc1ccc(-c2csc(Nc3ccc(C)cn3)n2)cc1	-13.3%	-28.9%	20µM*	5.9	?	-15.5%
CC(=O)Nc1ccc(SCC(=O)Nc2ccc3c(c2)OCCO3)cc1	4.6%	-19.3%	.	0.9	.	11.9µM*
CC1=C(C#N)C(c2ccc(O)cc2)C2=C(CC(C)(C)CC2=O)N1 (stereo not drawn)	45.1%	-1.4%	14.8%[59 µM]	2.4	3.8%	1.1%
COc1ccc(OC)c2sc(N(CCN(C)C)C(=O)/C=C/c3cccs3)nc12	7.5%[57 µM]	?	.	2.6	-24.9%	-10.8%
NC[C@@H]1O[C@H](c2ccccc2)Cc2c1ccc(O)c2O	.	.	7.0%[59 µM]	.	.	.
COc1ccc(-n2c(Cc3cccn3C)nnc2SCC(=O)N2CCCC2)cc1	38.6%	-21.4%	44.7µM*	1.3	-5.9%	0.5%
CN(C)CCN(C(=O)/C=C/c1cccs1)c1nc2c(F)cc(F)cc2s1	?	39.8µM*	?	-4.3	?	-9.1%
O=C(N/C(=C\c1ccco1)C(=O)N1CCOCC1)c1ccco1	20.1%	-5.5%	31.6µM*	6.1	3.9%	-10.7%
CC1CCC(NC(=O)CNC(=O)Cc2cccc3ccccc23)CC1 (stereo not drawn)	-2.8%	?	-5.3%	-8.9	1.6%	23.8µM*
CCOC(=O)[C@H]1O[C@@H]1C(=O)N[C@@H](CC(C)C)C(=O)NCCC(C)C	30.0%	-11.5%	6.8%[59 µM]	3.7	-9.1%	-22.7%
CCCC[C@H]1COCCS(=O)(=O)N1Cc1cccc([N+](=O)[O-])c1	32.1%	-20.0%	18.2%	3.9	-10.8%	-9.8%
COC(=O)[C@@]1(Cc2ccc(F)cc2)[C@H]2c3cc(C(=O)N(C)C)n(Cc4ccccc4)c3C[C@H]2CN1C(=O)c1ccccc1	-15.4%	?	?	-3.5	?	-9.8%
Cc1ccc(NC(=O)c2ccc3c(c2)NC(=O)c2ccccc2S3)cc1	31.5%	-11.3%	-0.3%[59 µM]	.	3.7%	.
CN(C)C(=O)c1ccc(-c2cncnc2N2CCNCC2)cc1	.	.	-37.9%[0.501 µM]	.	.	.
COC(=O)c1ccc(C2c3c(oc4ccccc4c3=O)C(=O)N2c2nc(C)c(C(=O)OC)s2)cc1 (stereo not drawn)	9.8%	-18.2%	?	.	-11.5%	.
SMILES	HP1b chromo inh	JMJD2A Tudor inh	G9a block	PI5P4K alpha inh	BAZ2B inh	PLK1 PBD inh
COc1cc2c(cc1OC)C1C(=O)c3c(O)cc4c(c3OC1CO2)C=CC(C)(C)O4 (stereo not drawn)	.	.	-39.2%[2.33 µM]	.	.	.
OC(c1ccc2c(c1)OCO2)c1ncc(-c2cccc(C(F)(F)F)c2)[nH]1 (stereo not drawn)	.	.	.	2.9	.	-7.5%
N#Cc1cc(C#N)c(SCC(=O)N2CC(=O)Nc3ccccc32)nc1N	41.9%	-25.8%	?	-53.3*	-0.8%	-4.4%
C(=Nc1cccc2c(N=Cc3ccco3)cccc12)c1ccco1	-4.5%	-32.0%	39.8µM*	-26.9	28.2µM*	-9.4%
C[C@@H]1CN([C@@H](C)CO)C(=O)c2cc(Br)cnc2O[C@H]1CN(C)C(=O)Nc1ccccc1	.	.	.	-5.1	.	-11.8%
Cc1ccc(NC(=O)c2c(NC(=O)C(F)(F)F)sc3c2CCCCC3)cc1	?	?	?	.	-29.2%	.
COc1ccc(/C=N/n2c(-c3cc(C)[nH]n3)n[nH]c2=S)cc1	?	3.55µM*	2.24µM*	4.9	-26.6%	-17.8%
CC1NC(=O)NC1CCCCCC(=O)NCCc1ccccc1 (stereo not drawn)	?	3.55µM*	?	.	0.891µM*	-11.6%
Cc1csc2c(=O)sc(NC(=O)c3ccco3)nc12	16.2%	-5.7%	50.1µM*	-4.7	-1.0%	-25.7%
O=C(Nc1cc(S(=O)(=O)N2CCOCC2)ccc1Oc1ccc(F)cc1)C1=COCCO1	10.2%	-18.4%	50.1µM*	0.8	-0.6%	-3.9%
O=C(CSc1nnc(C2CC2)n1Cc1ccccc1)c1cc2ccccc2o1	13.9%	56.2µM*	44.7µM*	?	-34.7%	?
O=C(COC(=O)c1ccc(S(=O)(=O)N2CCCCCC2)cc1)NCc1ccc(Cl)cc1	44.3%	3.7%	-6.8%[59 µM]	-1.7	9.8%	4.5%
Cc1ccc(N=Cc2cc3c(cc2[N+](=O)[O-])OCO3)cc1[N+](=O)[O-]	-3.1%	?	.	-64.5*	.	?
CCn1cc(C(=O)O)c(=O)c2cc(F)c(N3CCN(C(=S)NC(=O)c4ccc(Br)cc4)CC3)cc21	-4.8%	-14.3%[11.4 µM]	6.8%	8.5	31.6µM*	?
Cc1[nH]c2ccccc2c1C(C[N+](=O)[O-])c1ccco1 (stereo not drawn)	-8.1%	?	50.1µM*	-29.9	?	?
CC1(C)OC(c2ccccc2)=C/C(=C/C=C2C(=O)c3ccccc3C2=O)O1	?	3.16µM*	2.51µM*	-6.8	1.41µM*	3.1%
O=S(=O)(NCCc1c[nH]c2ccccc12)c1ccccc1	15.0%	-17.3%	-47.8%	-6.1	-14.1%	3.0%
O=C(NC1CCCC1)C(c1ccncc1)N(Cc1ccco1)C(=O)c1ccc(-c2ccccc2)[nH]1 (stereo not drawn)	?	?	?	-3.0	35.5µM*	-21.9%
COC(=O)c1[nH]c2ccccc2c1NC(=O)CN1CCN(Cc2ccc3c(c2)OCO3)CC1	1.3%	79.4µM*	?	-5.1	-29.5%	-9.7%
